An excerpt weighted towards active compounds, which were near 3.7% of everything screened.
Tb PYK inh = blocks Trypanosoma brucei pyruvate kinase; TbPYK enzyme, Kinase-Glo Plus ATP luminescence, 45 min; Potency, µM (series often up to 76.8 µM), most hits filed as inhibitors; AID 624173; Q57TT1; 0.12% of 410,000 active; also: nearly all actives have a fitted effect of over 50% in size
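Quantitative HTS: titrated library compounds versus trypanosomal pyruvate kinase in TEA buffer (pH 7.2) containing KCl, MgCl2, BSA and Tween-20. Reactions were initiated with ADP, 130 uM final. Kinase-Glo Plus luminescence was read after 45 min at RT.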
Sm TGR block = inhibitors of Schistosoma mansoni thioredoxin glutathione reductase; Q962Y6; purified TGR, DTNB reduction, TNB absorbance 405 nm; Potency, µM (top dose mostly 114 µM), most hits filed as inhibitors; 3% of 360,000 active; AID 485364; also: nearly all actives have a fitted effect of over 60% in size
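TGR 20 nM + NADPH 100 uM (dispensed conc.), cpd preinc 15 min RT; start with NADPH (500 uM addition) then DTNB (15 mM addition). Kinetic TNB absorbance, 405 nm filter. Four-parameter Hill fit across titration.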
FMDV antiviral = blocks foot and mouth disease virus | FMDV antiviral cell-based qHTS | Potency, µM (titrated, usually from 57.9 µM), most hits filed as inhibitors | 1.2% of 410,000 active; calls by dose curve; tested in HEK293T cells; also: read-out not given here; nearly all actives have a fitted effect of over 45% in size
RE007 growth inh = less growth of the S. pombe RE007 Vpr strain; S. pombe RE007 Vpr strain, BacTiter-Glo ATP luminescence, 24 h; Potency, µM (highest dose often 92.2 µM), most hits filed as inhibitors; 0.21% of 360,000 active; active = well fitted falling curve with a large enough effect; inconclusive = small, poorly fitted or top-dose-only effect; inactive = no such curve, though single readings can be large or run the other way; also: nearly all actives have a fitted effect of over 50% in size
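Fission yeast RE007 carrying one integrated HIV-1 vpr copy, seeded at OD 0.01 in PMG+AL medium with 23 nL pinned compound. Grown 24 h at 30 degrees; viability read by BacTiter-Glo luminescence after 5 min.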
A number is an active result; i = inactive; ? = inconclusive; nt = not tested or not shown; ! = repeats disagree. Unless noted, calls follow the shape of the dose curve; as a rule, active = well fitted curve in the direction sought with a large enough effect; inconclusive = small, poorly fitted or top-dose-only effect, or another doubt; inactive = no such curve, though single readings can be large; an effect the other way counts as inactive or inconclusive.

SMILES | Tb PYK inh | Sm TGR block | FMDV antiviral | RE007 growth inh
Cn1c(SCC(=O)Nc2cc(Cl)cc(Cl)c2)nnc1-c1ccc2nonc2c1 | i | 18µM | ? | i
CCn1c(=O)oc2cc(NC(=O)CCl)ccc21 | i | 40µM | 22µM | i
CN(Cc1ccccc1)C(=O)[C@H](Cc1ccc2ccccc2c1)NC(=O)[C@@H]1C[C@@H](O)CN1C(=O)c1cn(C)c2ccccc12 | nt | nt | i | nt
O=c1[nH]nc(CNc2ccc(O)cc2)c2ccccc12 | i | 35µM | i | i
COc1ccc(CN2CCN(C(C)=O)CC2)cc1OC1CCN(C(=O)c2ccc3[nH]c(C)c(C)c3c2)CC1 | nt | nt | i | nt
Cc1nc2ccc(S(=O)(=O)NCC(=O)N3CCc4ccccc43)cc2s1 | i | 56.2µM | i | i
CC(=O)OCC1=C(C(=O)O)N2C(=O)C(NC(=O)CCn3nc(C)c(Cl)c3C)C2SC1 (configuration not stated) | i | 28µM | i | i
CC(C)C[C@@H]1CN(CCCC[C@H]2CNC(=O)C(=O)N2CCC2CCCCC2)C(=O)C(=O)N1CCC1CCCCC1 | i | nt | ? | i
CCCCC1OC23CCCCC2C(C#N)(C#N)C1(C#N)C(=N)O3 (configuration not stated) | i | ? | i | i
CS(=O)(=O)c1ncc(Cl)c(C(=O)Nc2ccc3ccccc3c2)n1 | i | nt | 13µM | i
Nc1cccnc1Sc1cccc(Cl)c1 | i | ? | i | 18µM
NCc1ccccc1CC(=O)N[C@@H]1C(=O)N2C(C(=O)O)=C(CSc3nnnn3CC(=O)O)CS[C@@H]12 | i | nt | nt | nt
Cc1nn(-c2ccccc2)c(C)c1CC(=O)NCC1Cc2cc(F)cc(-c3cccnc3)c2O1 (configuration not stated) | nt | nt | i | nt
CCOc1ccc(NC(=O)c2sc3nc4c(cc3c2N)CN(Cc2ccccc2)CC4)cc1 | i | i | i | nt
CSC1=C(C#N)C(=O)NC(c2ccc(Cl)cc2)S1 (configuration not stated) | i | 10µM | 20µM | i
CCn1c(C)nc([N+](=O)[O-])c1C(=O)O | i | i | i | i
COc1ccccc1-n1c(-c2cn(C)nc2C)n[nH]c1=S | ? | i | i | i
COc1cc(OC)c(N(C)C(=O)c2sc3nc4n(c(=O)c3c2C)CCCC4)cc1Cl | i | 32µM | i | nt
CCOC(=O)[C@]12CCC=C1N(Cc1ccc(Cl)cc1Cl)C(=O)[C@H](CC(=O)N1CCN(C(=O)c3ccco3)CC1)C2 | i | nt | i | i
CC(=O)c1ccc(F)c(-c2cc(C)cc3c2OC(CNC(=O)Cn2nc(C)nc2C)C3)c1 (configuration not stated) | nt | nt | i | nt
COc1cccc(N2CCN(C(=O)CCS(=O)(=O)c3ccc4c(c3)oc(=O)n4C)CC2)c1 | i | 25µM | i | i
COc1ccc(NC(=O)C2CCC(C(C)(C)C)CC2)cc1S(=O)(=O)N1CCCCC1 (configuration not stated) | i | i | 17.8µM | i
Cn1cc(CN2CCOc3ccc(C(O)C4CCCCC4)cc3C2)cn1 (configuration not stated) | nt | nt | i | nt
CCOC(=O)c1c(C)oc2ncnc(NCCCN3CCN(c4cc(C)ccc4C)CC3)c12 | i | i | ? | nt
COc1ccc(CCC(=O)NC2CC(=O)N(c3ccc(C)c(C)c3)C2)cc1 (configuration not stated) | i | i | i | nt
SMILES | Tb PYK inh | Sm TGR block | FMDV antiviral | RE007 growth inh
COC1CCC(OC2CC(C3(C)CCC4(CC(O)C(C)C(C(C)/C=C(\C)C(=O)C(C)CC(C)C(=O)O)O4)O3)OC3(OC(C4OC(O)(CO)C(C)CC4C)CC3C)C2C)OC1C (configuration not stated) | i | nt | 17.8µM | ?
COc1ccccc1C1CN(Cc2cnn(C)c2)Cc2ccccc2O1 (configuration not stated) | nt | nt | i | nt
CCn1c(-c2cc(Cl)ccc2OC)n[nH]c1=S | 11µM | i | i | i
Cc1ccccc1Nc1c(-c2cccnc2)nc2cccc(C)n12 | i | i | ? | i
CC1=NN(c2ccccc2)C(=O)/C1=C/C=C/c1ccc(N(C)C)cc1 | ? | i | ? | i
CCCc1nc2ccccc2n1CC(O)COc1ccc(C(=O)OC)cc1 (configuration not stated) | i | i | 28µM | nt
CC(C)c1ccccc1NC(=O)C(Cc1c[nH]c2ccccc12)NC(=O)OC(C)(C)C (configuration not stated) | i | i | i | nt
Cc1ccc(-n2c([O-])nc(-[n+]3ccccc3)c2C=O)cc1 | i | 40µM | nt | i
Nc1c(C(=O)NCc2ccco2)c2nc3ccccc3nc2n1CCc1ccccc1 | i | 20µM | i | i
CCOc1cccc(C(=O)Nc2ccc3oc(Cc4ccc(Cl)cc4)nc3c2)c1 | i | i | 8.9µM | i
O=C1OC(Nc2ccc3c(c2)OCO3)c2ccccc21 (configuration not stated) | ? | 8.9µM | ? | i
CCOc1ccc2[nH]c(=O)c(CN(Cc3ccco3)C(CC)c3nnnn3Cc3ccccc3)cc2c1 (configuration not stated) | i | 16µM | ? | i
CN(C)c1ncc2ncc(=O)n(CCC#N)c2n1 | i | nt | i | nt
O=C(NC1CC(=O)N(c2ccc(F)cc2)C1)C1CCCC1 (configuration not stated) | i | i | i | nt

Screens as filed in PubChem BioAssay.
